The nature of this assay: GAPDH versus PEG-3 reporter suppression – cell-based, luminescence, counter-screen for PEG-3 promoter inhibitor project, SAR follow-up (AID 651551). As to conditions: HeLa PEG-Prom / GAPDH luciferase reporter, 6 or 24 h, run 1, 24 h; at 99 µM (top of the series). A general note: Counterscreens check selectivity or assay interference.
`CCCn1nc(C(=O)Nc2nc3ccccc3s2)c2ccccc2c1=O`: the inhibition % (higher = more inhibition) is 37.5%. The value for `CCCn1nc(C(=O)Nc2nc(-c3ccccn3)cs2)c2ccccc2c1=O` was 73.2%. `O=C(Nc1nc(-c2ccccc2)cs1)c1nn(-c2ccccc2)c(=O)c2ccccc12` had an inhibition % (higher = more inhibition) of 23.5%. `COc1ccccc1Nc1nc(-c2sc(NC(=O)c3ccco3)nc2C)cs1` registered an inhibition % (higher = more inhibition) of 68.4%. `CCn1nc(C(=O)Nc2nc(-c3ccccn3)cs2)c2ccccc2c1=O` yielded an inhibition % (higher = more inhibition) of 32.8%. The value for `Cc1cc(NC(=O)c2ccccc2C(F)(F)F)n(-c2nc3ccccc3[nH]2)n1` was 97.3%. Compound `Cc1ccc(Cl)cc1Nc1nc(-c2sc(NC(=O)c3ccco3)nc2C)cs1` gave an inhibition % (higher = more inhibition) of 78%. For the compound `COc1ccc(Cl)cc1Nc1nc(-c2sc(NC(=O)c3ccccc3)nc2C)cs1`, the inhibition % (higher = more inhibition) stood at 74.9%. `COc1ccc(-n2nc(C(=O)NCC(=O)Nc3cccc(OC)c3)c3ccccc3c2=O)cc1` showed an inhibition % (higher = more inhibition) of 28.1%. As for `Cc1nc(NC(=O)c2ccccc2)sc1-c1csc(Nc2cccc(Cl)c2C)n1`, the inhibition % (higher = more inhibition) worked out at 43.1%. In turn, `Cc1cc(NC(=O)c2ccccc2C)n(-c2nc3ccccc3[nH]2)n1` gave an inhibition % (higher = more inhibition) of 57.6%. `Cc1nc(NC(=O)c2ccccc2)sc1-c1csc(Nc2ccccc2Cl)n1`: the inhibition % (higher = more inhibition) amounted to 22.6%. In turn, `COCCCNC(=O)c1ccc(Cn2c(=O)c3ccccc3n(Cc3ccccc3C#N)c2=O)cc1` displayed an inhibition % (higher = more inhibition) of 73.3%. `Cc1nc(NC(=O)c2ccccc2)sc1-c1csc(Nc2ccccc2)n1` had an inhibition % (higher = more inhibition) of 92%. As to `CCn1cc(C(=O)NCc2ccco2)c(=O)c2cc(S(=O)(=O)N3CCCC3)ccc21`, the inhibition % (higher = more inhibition) is 56.3%.

`Cc1cc(NC(=O)c2ccccc2)n(-c2nc3ccccc3n2C)n1`: the inhibition % (higher = more inhibition) turned out to be 6.34%. As to `Cc1cc(NC(=O)c2ccccc2)n(-c2nc3ccccc3[nH]2)n1`, the inhibition % (higher = more inhibition) is 14.1%. As for `COc1ccc(-n2nc(C(=O)NCC(=O)Nc3ccc(OC)c(OC)c3)c3ccccc3c2=O)cc1`, the inhibition % (higher = more inhibition) is 84.2%. The figure for `O=C(Nc1nc2ccccc2s1)c1nn(-c2ccccc2)c(=O)c2ccccc12` is 40.7%; for `CCCn1nc(C(=O)Nc2nc(-c3ccncc3)cs2)c2ccccc2c1=O` it is 88.9%. Compound `O=C(Nc1nccs1)c1nn(-c2ccccc2)c(=O)c2ccccc12` had an inhibition % (higher = more inhibition) of 38.3%. Compound `COc1ccc(-n2nc(C(=O)NCC(=O)Nc3cc(OC)c(OC)c(OC)c3)c3ccccc3c2=O)cc1OC` registered an inhibition % (higher = more inhibition) of 69.6%. `Cc1cc(NC(=O)c2cccc(C)c2C)n(-c2nc3ccccc3[nH]2)n1` yielded an inhibition % (higher = more inhibition) of 27.5%.
